The term inhibition denotes the relative decrease from the control value, in per cent.

This is one part of the list. Unmarked numbers belong to inactive results. The source made the active and inactive calls. The rule behind the calls is not given here.

The target of the experiment is Tyrosine-protein phosphatase non-receptor type 5 (Homo sapiens) (UniProt P54829). Nature of the experiment: retest of PTPN5 enzyme inhibition – biochemical, fluorescence intensity, single concentration, confirmation (AID 623866).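 Note: 0% = enzyme with substrate plus DMSO and 100% = substrate without enzyme.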 As to conditions: recombinant STEP, OMFP fluorogenic substrate, at 20 µM, hits give high values.
Sequence of Tyrosine-protein phosphatase non-receptor type 5 (Homo sapiens) (P54829 whole entry, looked up): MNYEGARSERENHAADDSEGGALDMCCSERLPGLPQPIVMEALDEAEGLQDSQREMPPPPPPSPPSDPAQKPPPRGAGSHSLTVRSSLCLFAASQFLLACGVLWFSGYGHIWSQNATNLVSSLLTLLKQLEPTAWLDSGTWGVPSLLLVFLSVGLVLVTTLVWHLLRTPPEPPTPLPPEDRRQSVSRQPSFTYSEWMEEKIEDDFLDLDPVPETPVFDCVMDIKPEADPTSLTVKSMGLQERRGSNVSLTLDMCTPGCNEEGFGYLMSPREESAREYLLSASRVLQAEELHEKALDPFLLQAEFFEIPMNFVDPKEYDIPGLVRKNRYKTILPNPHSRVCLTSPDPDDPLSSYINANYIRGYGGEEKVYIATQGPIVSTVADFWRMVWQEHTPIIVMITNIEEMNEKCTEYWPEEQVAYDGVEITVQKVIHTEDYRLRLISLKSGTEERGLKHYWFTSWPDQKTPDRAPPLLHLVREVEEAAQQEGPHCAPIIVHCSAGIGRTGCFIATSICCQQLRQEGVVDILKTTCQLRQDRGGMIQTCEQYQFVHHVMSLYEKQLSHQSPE
Turning to `Cc1ccccc1CC1(CO)CCCN(C(=O)c2cc(-c3ccccc3)no2)C1` (centres undefined), the inhibition was 0.313%.

As to `O=C(Nc1cccnc1)c1cc2cc(Br)ccc2oc1=O`, the inhibition was 8.13%.

As to `COc1ccc2[nH]c(=O)c(-c3noc(-c4ccc(F)cc4)n3)cc2c1`, the inhibition is 8.96%. In the case of `Cc1ccc(-c2nnc(-c3ccc(NC(=O)c4cccs4)cc3)o2)cc1`, the inhibition is 10.7%. The value for `Cc1cc(C(=O)N2CCN(c3ccccn3)CC2)c(C)o1` was 7.4%; that for `O=C(N/N=C/c1cccc(Br)c1)c1ccc(N2CCCC2=O)cc1` was 41.4% (active); that for `CCCS(=O)(=O)N1CCCC(C(=O)NCc2ccco2)C1` (centres undefined) was 1.82%. The value for `Cc1ccc(OCC(=O)Nc2ccc(-c3nc4ncccc4o3)cc2)cc1` was 23.6%; that for `C/C=C/C(=O)Nc1ccc(N2CCN(c3ccc(C(F)(F)F)cn3)CC2)nc1` was 12.4%; that for `COCc1c(C(=O)N/N=C/C2CC=CCC2)nnn1-c1nonc1N` (centres undefined) was -1.89%. The value for `Cc1ccc(S(=O)(=O)c2c[nH]c3ccc(Cl)cc3c2=O)cc1` was 23.8% (active); that for `O=C(NN=Cc1ccccc1O)NN=Cc1ccccc1O` was 90.1% (active). On to `C/C(=N\Nc1ccc(S(N)(=O)=O)cc1[N+](=O)[O-])c1cccs1`, for which the inhibition is 64.7% (active). The value for `N#Cc1ccc(C(=O)Nc2cccc3cccnc23)c(F)c1` was -3.4%; that for `Nc1c(Cl)cc(-c2csc(N3CCCC3c3nc4cc(Cl)c(Cl)cc4n3CCOCCO)n2)cc1Cl` (centres undefined) was 20.3%; that for `O=C(N/N=C/c1coc2ccccc2c1=O)c1cc2ccccc2o1` was 24.4% (active). The value for `Cc1c(CCC(=O)O)c(=O)oc2c(C)c(OCc3ccccc3Cl)ccc12` was 42.7% (active); that for `Cc1ccc(CNC(=O)CSc2nnc3c(n2)[nH]c2ccc(F)cc23)cc1` was -0.633%; that for `O=C(COc1cccc(F)c1)Oc1ccc(C(=O)c2ccccc2)cc1` was 12.2%.

As for `COCCN(C(=S)Nc1ccccc1OC)C1CCN(C(C)C)CC1`, the inhibition is 7.61%. The value for `O=C(CSC(=S)N1CCCCC1)c1c(F)cccc1F` was -5.75%; that for `Cc1ccn2c(-c3csc(Nc4ccc(C(=O)O)cc4)n3)c(C)nc2c1` was -1.96%; that for `N#Cc1c(-c2cccs2)nc(SCC(=O)c2ccc(Br)cc2)[nH]c1=O` was 103% (active). The value for `CCc1ccc(NC(=O)CS(=O)CC(=O)NCCCc2ccccc2)cc1` (centres undefined) was -4.12%.
